Measured values published in PubChem BioAssay AID489008 (National Center for Advancing Translational Sciences (NCATS), 2010).
Records with an inconclusive call do not appear. Active and inactive are the calls of the source. The call rests on the fitted dose curve; in most records, active means well fitted inhibition curve with a large enough effect; inconclusive means small, poorly fitted or top-dose-only effect; inactive means flat fitted curve, though single readings scatter.

These molecules were tested against Ferritin light chain (Equus caballus) (UniProt P02791) (assay: Confirmation Assay for Identification of Novel General Anesthetics). Conditions: apoferritin 1-aminoanthracene fluorescence displacement.
Chain of Ferritin light chain (Equus caballus) (P02791 2-175 limits assumed): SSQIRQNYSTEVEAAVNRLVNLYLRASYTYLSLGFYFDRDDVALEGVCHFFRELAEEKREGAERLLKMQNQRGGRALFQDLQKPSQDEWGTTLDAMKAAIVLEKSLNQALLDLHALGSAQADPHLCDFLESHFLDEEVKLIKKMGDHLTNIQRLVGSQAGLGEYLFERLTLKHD
Method in brief: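 Competitive displacement of profluorescent 1-aminoanthracene from 10 uM horse-spleen apoferritin in 50% saturated 1-AMA/PBS; 10 min RT, fluorescence Ex 380/Em 535. Normalized to free 1-AMA and complex; four-parameter Hill fit.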
Further: nearly all actives have a fitted effect of over 40% in size.
Potency means the concentration at half of the fitted maximal effect.

Potency, active:
Nc1nnc(COc2cccc(C(F)(F)F)c2)s1 15.8 µM
O=C(CSc1nnnn1C1CCCCC1)Nc1nc2c(s1)CCCC2 31.6 µM
O=C1CC(c2ccc(O)cc2)Oc2ccccc21 (stereo not drawn) 15.8 µM
O=C(c1csc2ccccc12)N1CCCCCC1 31.6 µM
c1cnc(NC2CCCCCC2)nc1 15.8 µM
Cc1cc(S(=O)(=O)NCCc2ccccc2)c(C)s1 15.8 µM
Oc1ccc(C(=S)N2CCCCCC2)cc1 14.1 µM
O=C1CC2(CCCC2)CC(=O)N1c1ccccc1 15.8 µM
CC(Nc1ccccc1)c1cccnc1 (stereo not drawn) 15.8 µM
Cc1ccc(NC(=O)COC(=O)CSC(=S)N2CCOCC2)cc1 15.8 µM
COc1ccc(NC(C)c2ccccc2)cc1 (stereo not drawn) 15.8 µM
O=C(O)Cc1csc(Nc2cccc(Cl)c2)n1 12.6 µM
CCc1ccc(NC(=O)C2(C)Cc3ccccc3C(=O)O2)cc1 (stereo not drawn) 31.6 µM
Cc1ccccc1Nc1nc2ccccc2s1 14.1 µM
Fc1ccccc1SCc1nnc(-c2ccccc2Br)o1 15.8 µM
Cc1ccc(Cn2cccc(NC(=O)NC3CCCCC3)c2=O)cc1 15.8 µM
Cc1cccc(NC(=O)N2CCCCCC2)c1 11.2 µM
CC(=O)Nc1ccc(C(=O)OCC(=O)NC2CCCCCCC2)cc1 15.8 µM
Cc1ccccc1OCC(=O)N1CCCCCCC1 7.94 µM
O=c1cc(C23CC4CC(CC(C4)C2)C3)[nH][nH]1 12.6 µM
COc1cccc(CNc2ccc(F)c(Cl)c2)c1 7.94 µM
Cc1sc2ncn(CC(=O)NCc3ccco3)c(=O)c2c1-c1ccccc1 28.2 µM
Cc1ccc(-c2ccc(=O)n(CC(=O)NCCC(C)C)n2)cc1 5.01 µM
C=C(C)C(=O)OC1(C(F)(F)F)Oc2cc(C)ccc2NC1=O (stereo not drawn) 15.8 µM
O=C(COC(=O)C1=COCCO1)NC1CCCCCCC1 12.6 µM
N#Cc1ccc(NC(=O)COC(=O)CNC(=O)C2CCCCC2)cc1 15.8 µM
O=C(COC(=O)c1ccccn1)NC12CC3CC(CC(C3)C1)C2 7.94 µM
O=C(Nc1ccc(Br)cc1)N1CCCCCC1 25.1 µM
Cc1cccc(NC(=O)N2CCCCCC2)c1C 8.91 µM
Cc1cc(C)n2nc(CC(=O)NC3CCCCCCC3)nc2n1 10 µM
Cc1ccc(OCC(=O)N2CCCCCCC2)cc1C 35.5 µM
O=C(COC(=O)CC1CC2CCC1C2)NC(=O)NC1CCCC1 (stereo not drawn) 15.8 µM
N#CC(Nc1ccccc1)c1ccccc1OCc1ccccc1 (stereo not drawn) 35.5 µM
Cc1ccccc1OCC(=O)N1CCCc2ccccc21 17.8 µM
Cc1cc(C)c(C)c(OCC(=O)N2CCCCCC2)c1 17.8 µM
CN(C)c1ccc(C(=S)N2CCCCCC2)cc1 25.1 µM
O=S(=O)(NCCC1=CCCCC1)c1ccc(F)cc1 8.91 µM
O=C(Cn1nc(-c2ccc(Cl)cc2)ccc1=O)NCC1CCCO1 (stereo not drawn) 14.1 µM
